Reference: the supplement of paper PMC8728848
The sample as a whole holds a higher share of the strongest signals than the screen did.

What was measured:
Test in all cases: glycan array binding signal (z-score within array); higher = stronger binding
Conditions in all cases: glycan notation: IUPAC condensed, linker removed
[1] = molecular target: Fuc(a1-2)Gal(b1-3)GlcNAc(b1-2)Man(a1-3)[Fuc(a1-2)Gal(b1-3)GlcNAc(b1-2)Man(a1-6)]Man(b1-4)GlcNAc(b1-4)GlcNAc
How it was run: (§1)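 From the Consortium for Functional Glycomics database, 3228 arrays were curated, keeping only those whose protein sequence was available. Binding is given as a within-array Z-score averaged across arrays sharing a protein sequence and across linkers. Negative Z-scores can be read as non-binding.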

[2] = molecular target: Fuc(a1-2)Gal(b1-3)GlcNAc(b1-3)GalNAc
How it was run: as §1

[3] = molecular target: Fuc(a1-2)Gal(b1-4)GlcNAc6S
How it was run: as §1

[4] = molecular target: Fuc(a1-2)Gal(b1-4)[Fuc(a1-3)]GlcNAc
How it was run: as §1

[5] = molecular target: Fuc(a1-2)Gal(b1-4)[Fuc(a1-3)]GlcNAc(b1-2)[Fuc(a1-2)Gal(b1-4)[Fuc(a1-3)]GlcNAc(b1-4)]Man(a1-3)[Fuc(a1-2)Gal(b1-4)[Fuc(a1-3)]GlcNAc(b1-2)Man(a1-6)]Man(b1-4)GlcNAc(b1-4)GlcNAc
How it was run: as §1

[6] = molecular target: Fuc(a1-2)[Gal(a1-3)]Gal(b1-3)GlcNAc
How it was run: as §1

[7] = molecular target: Fuc(a1-2)[Gal(a1-3)]Gal(b1-4)GlcNAc(b1-2)Man(a1-3)[Fuc(a1-2)[Gal(a1-3)]Gal(b1-4)GlcNAc(b1-2)Man(a1-6)]Man(b1-4)GlcNAc(b1-4)GlcNAc
How it was run: as §1

[8] = molecular target: Fuc(a1-2)[GalNAc(a1-3)]Gal(b1-4)Glc
How it was run: as §1

[9] = molecular target: Fuc(a1-2)[GalNAc(a1-3)]Gal(b1-4)GlcNAc(b1-3)GalNAc
How it was run: as §1

[10] = molecular target: Fuc(a1-3)[Gal(b1-4)]GlcNAc(b1-2)Man(a1-3)[Fuc(a1-3)[Gal(b1-4)]GlcNAc(b1-2)Man(a1-6)]Man(b1-4)GlcNAc(b1-4)[Fuc(a1-6)]GlcNAc
How it was run: as §1

[11] = molecular target: Gal(a1-3)Gal(b1-3)GlcNAc(b1-3)GalNAc
How it was run: as §1

[12] = molecular target: Gal(b1-3)GlcNAc(a1-3)Gal(b1-4)GlcNAc
How it was run: as §1

[13] = molecular target: Gal(b1-3)GlcNAc(b1-3)Gal(b1-4)[Fuc(a1-3)]GlcNAc
How it was run: as §1

[14] = molecular target: Gal(b1-3)GlcNAc(b1-3)Gal(b1-4)[Fuc(a1-3)]GlcNAc(b1-6)[Gal(b1-3)GlcNAc(b1-3)]Gal(b1-4)Glc
How it was run: as §1

[15] = molecular target: Gal(b1-3)GlcNAc(b1-3)GalNAc
How it was run: as §1

[16] = molecular target: Gal(b1-4)GlcNAc(b1-3)Gal(b1-3)GlcNAc
How it was run: as §1

[17] = molecular target: Gal(b1-4)GlcNAc(b1-3)Gal(b1-4)GlcNAc(b1-2)[Gal(b1-4)GlcNAc(b1-3)Gal(b1-4)GlcNAc(b1-6)]Man(a1-6)[Gal(b1-4)GlcNAc(b1-3)Gal(b1-4)GlcNAc(b1-2)Man(a1-3)]Man(b1-4)GlcNAc(b1-4)[Fuc(a1-6)]GlcNAc
How it was run: as §1

[18] = molecular target: Gal(b1-4)GlcNAc(b1-3)Gal(b1-4)GlcNAc(b1-3)Gal(b1-4)GlcNAc(b1-3)Gal(b1-4)GlcNAc(b1-3)Gal(b1-4)GlcNAc(b1-2)Man(a1-3)[Gal(b1-4)GlcNAc(b1-3)Gal(b1-4)GlcNAc(b1-3)Gal(b1-4)GlcNAc(b1-3)Gal(b1-4)GlcNAc(b1-3)Gal(b1-4)GlcNAc(b1-2)Man(a1-6)]Man(b1-4)GlcNAc(b1-4)GlcNAc
How it was run: as §1

[19] = molecular target: Gal(b1-4)GlcNAc(b1-3)Gal(b1-4)GlcNAc(b1-6)[Gal(b1-3)]GalNAc
How it was run: as §1

[20] = molecular target: Gal(b1-4)GlcNAc(b1-6)[Gal(b1-4)GlcNAc(b1-3)]GalNAc
How it was run: as §1

Gal3S(b1-3)GlcNAc = molecular target: Gal3S(b1-3)GlcNAc
How it was run: as §1

Gal3S(b1-4)Glc6S = molecular target: Gal3S(b1-4)Glc6S
How it was run: as §1

Gal6S(b1-4)Glc6S = molecular target: Gal6S(b1-4)Glc6S
How it was run: as §1

[21] = molecular target: GalNAc(b1-3)Gal(a1-4)Gal(b1-4)GlcNAc
How it was run: as §1

GalNAc(b1-3)GlcNAc = molecular target: GalNAc(b1-3)GlcNAc
How it was run: as §1

[22] = molecular target: GalNAc3S(b1-4)[Fuc(a1-3)]GlcNAc
How it was run: as §1

B1: Clec39 (Caenorhabditis elegans) (protein)
chain: MTSFYDNSSSSSKPVPLKTSRAQKIQILIFDNWKLILYGAISTLILVLAIMFSTLFFALPAANCDENSEPTKYYTTNAEITTTITTTNQKTTSTASSHLTTISSSATQIYSESSSSSTSQSTFTQSPPEISTTTIAPSDFSCQHGFTLVNNKCWKLVTSNQARPDADKICNGYGGATLFSIKSEQDNRAMIHFVKGQDIDFLWSGLLCSAGEPISCIWDIENGSTANYSNFADGFPNIVYGNCVYFITSGDEAGQWGNEQCGQVMNFVCELPATFQGKDGCKNNYEKSCYLRFDLNLTVPQAQNFCLEKCANLVSIHSANEVRFIMTIYDFIGEILIGALAPAQDFIYWLDGTPANYNNLKFFYNSTCVHMTVAPGMQNVGKWFTRFCTETGKFLCKRSIKNSCT
**Q.** What does the source list for B1?
**A.** glycan array binding signal (z-score) [1]: 2.06; glycan array binding signal (z-score) [2]: 1.86; glycan array binding signal (z-score) [3]: -0.018; glycan array binding signal (z-score) [4]: 0.187; glycan array binding signal (z-score) [5]: 3.52; glycan array binding signal (z-score) [6]: -0.274; glycan array binding signal (z-score) [7]: 3.03; glycan array binding signal (z-score) [8]: 2.18; glycan array binding signal (z-score) [9]: -0.527; glycan array binding signal (z-score) [10]: 4.38; glycan array binding signal (z-score) [11]: -0.178; glycan array binding signal (z-score) [12]: -0.68; glycan array binding signal (z-score) [13]: -0.715; glycan array binding signal (z-score) [14]: 0.976; glycan array binding signal (z-score) [15]: -0.666; glycan array binding signal (z-score) [16]: -0.657; glycan array binding signal (z-score) [17]: 0.173; glycan array binding signal (z-score) [18]: 3.63; glycan array binding signal (z-score) [19]: 0.593; glycan array binding signal (z-score) [20]: 5.43; glycan array binding signal (z-score) (Gal3S(b1-3)GlcNAc): -0.524; glycan array binding signal (z-score) (Gal3S(b1-4)Glc6S): 0.293; glycan array binding signal (z-score) (Gal6S(b1-4)Glc6S): 2; glycan array binding signal (z-score) [21]: 1.49; glycan array binding signal (z-score) (GalNAc(b1-3)GlcNAc): -0.927; glycan array binding signal (z-score) [22]: 1.07
